Calls of active or inactive are those of the source. Unless noted, the rule behind the calls is not given here.
What was measured:
[1] = HepG2 liver cancer cell viability effects, profiling panel, resazurin fluorescence, 24 h, PK04 Diversity Set (AID 1172); conditions: higher = more signal; note: test concentration not given here
[2] = basal S. cerevisiae growth modulation, no modifier, primary screen, OD600, strain BY4716, 24 h, basal condition (AID 1173); conditions: OD600, 24 h, higher = more signal, called active from +8 up or from −8 down
[3] = MM1S myeloma cell viability, profiling panel, resazurin fluorescence, basal, 24 h, PK04 Diversity Set (AID 1174); conditions: higher = more signal, called active from +8 up or from −8 down;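 note: MM1S multiple myeloma cell line; test concentration not given here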
[4] = molecular target: Dihydroorotate dehydrogenase (quinone), mitochondrial (Plasmodium falciparum (isolate 3D7)) (UniProt Q08210); test: PfDHODH enzyme inhibitors, primary screen, biochemical, C-terminal His tag, absorbance 600 nm (AID 1175); conditions: DCIP absorbance 600 nm, higher = more signal, called active from +8 up or from −8 down;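 note: recombinant parasite enzyme with a five histidine tag at its C terminus; test concentration not given here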
Dihydroorotate dehydrogenase (quinone), mitochondrial (Plasmodium falciparum (isolate 3D7)), sequence (Q08210 whole entry, looked up): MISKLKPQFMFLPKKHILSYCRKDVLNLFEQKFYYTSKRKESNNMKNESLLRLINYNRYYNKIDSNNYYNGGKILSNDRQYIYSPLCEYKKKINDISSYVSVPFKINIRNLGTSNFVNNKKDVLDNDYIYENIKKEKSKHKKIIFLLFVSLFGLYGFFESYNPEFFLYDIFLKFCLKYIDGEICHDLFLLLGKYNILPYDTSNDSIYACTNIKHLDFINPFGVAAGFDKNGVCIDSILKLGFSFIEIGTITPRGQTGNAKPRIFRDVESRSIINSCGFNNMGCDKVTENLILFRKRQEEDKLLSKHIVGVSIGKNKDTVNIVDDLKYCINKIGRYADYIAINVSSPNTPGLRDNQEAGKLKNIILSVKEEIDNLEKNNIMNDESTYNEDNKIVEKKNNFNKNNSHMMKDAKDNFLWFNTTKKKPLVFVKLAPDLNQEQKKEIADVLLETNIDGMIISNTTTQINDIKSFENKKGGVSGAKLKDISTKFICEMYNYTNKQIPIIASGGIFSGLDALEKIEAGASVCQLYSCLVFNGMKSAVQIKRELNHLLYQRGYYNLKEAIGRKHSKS

[5] = P. aeruginosa biofilm formation inhibitors, primary screen, strain PAO1, LB-PBS medium, absorbance 600 nm (AID 1176); note: test concentration not given here; conditions: P. aeruginosa PAO1 growth/biofilm, A600, 12 h; higher = more signal
[6] = S. cerevisiae RM11-1a growth modifiers, primary screen, strain RM11-1a, OD600, basal, 24 h (AID 1177); conditions: OD600, 24 h, higher = more signal, called active from +8 up or from −8 down;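 note: cultures grown under basal conditions with no added stressor; test concentration not given here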
[7] = E. coli acrAB mutant growth effects, primary screen, E. coli filamentation inducers, strain DRC39, OD650, 24 h (AID 1178); conditions: higher = more signal, called active from +8 up or from −8 down;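 note: growth measured as culture turbidity by optical density at 650 nm; test concentration not given here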
[8] = E. coli acrAB mutant growth effects, primary screen, E. coli filamentation inducers, strain DRC39, OD650, 48 h (AID 1179);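 note: screen aims at cell division blockers that make cells filament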; conditions: E. coli DRC39 delta-acrAB growth, higher = more signal, called active from +8 up or from −8 down
[9] = RPMI8226 myeloma cell viability, profiling panel, resazurin fluorescence, basal, 24 h, PK04 Diversity Set (AID 1180); conditions: higher = more signal;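 note: RPMI8826 multiple myeloma cell line at 5000 cells per well; test concentration not given here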
[10] = molecular target: E3 ubiquitin-protein ligase XIAP (Homo sapiens) (UniProt P98170); test: XIAP binders, primary screen, biophysical, small-molecule microarray, fluorescence 635 nm (AID 1181); conditions: small-molecule microarray binding, higher = more signal;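 note: score merges 667 nm emission and signal to noise over triplicate slides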
E3 ubiquitin-protein ligase XIAP (Homo sapiens), sequence (P98170 whole entry, looked up): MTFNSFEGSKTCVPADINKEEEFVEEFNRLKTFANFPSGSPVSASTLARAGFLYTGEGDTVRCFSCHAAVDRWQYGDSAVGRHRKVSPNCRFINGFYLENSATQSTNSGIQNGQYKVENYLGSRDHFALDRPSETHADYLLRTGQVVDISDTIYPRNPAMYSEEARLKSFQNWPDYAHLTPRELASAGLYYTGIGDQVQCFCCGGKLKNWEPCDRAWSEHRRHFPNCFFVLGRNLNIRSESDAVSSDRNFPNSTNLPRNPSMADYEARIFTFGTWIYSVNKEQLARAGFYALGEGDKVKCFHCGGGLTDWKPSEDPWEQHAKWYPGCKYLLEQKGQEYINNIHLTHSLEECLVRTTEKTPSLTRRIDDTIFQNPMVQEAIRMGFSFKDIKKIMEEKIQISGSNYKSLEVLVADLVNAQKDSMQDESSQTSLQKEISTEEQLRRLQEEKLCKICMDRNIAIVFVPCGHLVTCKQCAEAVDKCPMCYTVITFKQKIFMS

| SMILES | z-score [1] | z-score [2] | z-score [3] | composite z-score [4] | z-score [5] | z-score [6] | z-score [7] | z-score [8] | z-score [9] | composite z-score [10] |
| --- | --- | --- | --- | --- | --- | --- | --- | --- | --- | --- |
| NC(=O)[C@@]1(Cc2ccccc2)COC(c2ccc(OCCCO)cc2)=N1 | -0.101 | 0.539 (inactive) | 0.153 (inactive) | 1.86 (inactive) | -0.0304 (inactive) | 1.58 (inactive) | 2.1 (inactive) | 0.595 (inactive) | -0.0366 | -0.0559 |
| CN1C(=O)C2C=CC(C(O)c3cccn3C)N(Nc3ccc([N+](=O)[O-])cc3[N+](=O)[O-])C2C1=O (stereo not given) | -0.929 | 1.1 (inactive) | -1.76 (inactive) | -0.145 (inactive) | 0.667 (inactive) | 0.407 (inactive) | -0.314 (inactive) | -0.119 (inactive) | -1.34 | -0.354 |
| COc1cc2c(cc1O)C(c1cccs1)N(Cc1cc3c(cc1Br)OCO3)CC2 (stereo not given) | -0.608 | -1.4 (inactive) | -0.511 (inactive) | -1.88 (inactive) | -0.227 (inactive) | 0.488 (inactive) | -0.284 (inactive) | -1 (inactive) | -1.59 | 0.483 |
| COC(=O)c1c(CC[C@@H](CO)NC(=O)N[C@@H](C)Cn2cc(-c3ccccn3)nn2)oc(C(C)=O)c1C(=O)OC | -0.962 | -0.369 (inactive) | 0.0168 (inactive) | -2.74 (inactive) | -0.109 (inactive) | -0.37 (inactive) | -0.207 (inactive) | -0.605 (inactive) | -0.921 | 0.0808 |
| COC(=O)C/C=C/C[C@]1(O)C(=O)N(C)c2ccccc21 | 0.197 | -1.81 (inactive) | 0.913 (inactive) | -0.429 (inactive) | 0.732 (inactive) | -2.6 (inactive) | 2.38 (inactive) | 0.875 (inactive) | 0.547 | -0.0861 |
| Cc1ccc(N2C(=O)c3ccccc3[C@@H](C(=O)NCCCN(C)C)[C@@H]2c2ccc(CO)cc2)nc1 | 0.258 | -0.957 (inactive) | -0.252 (inactive) | -0.746 (inactive) | -0.397 (inactive) | -0.64 (inactive) | -0.152 (inactive) | 0.327 (inactive) | 0.262 | -0.102 |
| CCOC(=O)C[C@H]1[C@H](OC(=O)c2ccc(C(=O)c3ccccc3)cc2)[C@@H](NC(=O)c2ccc3ccccc3n2)c2cc(OCCCO)ccc2N1C(=O)Cc1ccc(OC)cc1 | -0.0031 | 1.03 (inactive) | 0.0487 (inactive) | -0.0608 (inactive) | -0.75 (inactive) | 0.0192 (inactive) | -2.25 (inactive) | -2.31 (inactive) | 0.131 | -0.0961 |
| O=C1C2C=CC(C(O)C3CC=CCC3)N(Nc3ccccc3)C2C(=O)N1c1ccccc1 (stereo not given) | -0.868 | -1.22 (inactive) | -1.57 (inactive) | -0.558 (inactive) | 1.18 (inactive) | -0.197 (inactive) | -0.572 (inactive) | -0.658 (inactive) | -1.12 | 0.251 |
| CCCCNC(=O)c1ccc(C#CC(C)(C)C)c(OC(C)=O)c1 | 0.111 | -2.59 (inactive) | 0.611 (inactive) | -1.14 (inactive) | -0.517 (inactive) | 0.516 (inactive) | 1.27 (inactive) | 0.256 (inactive) | 0.116 | -0.283 |
| CN(C)C(=O)[C@@]1(Cc2ccccc2CN=[N+]=[N-])N=C(c2ccc(OCCCO)cc2)O[C@H]1c1ccccc1N=[N+]=[N-] | -0.699 | 0.37 (inactive) | -2.96 (inactive) | 1.3 (inactive) | 0.522 (inactive) | 1.22 (inactive) | 0.776 (inactive) | -0.893 (inactive) | -3.85 | 0.202 |
| CC(C)[Si](C#CCCCC#N)(O[C@H](c1ccccc1)c1cn(Cc2ccccc2)nn1)C(C)C | -0.538 | -6.51 (inactive) | 0.118 (inactive) | -0.0054 (inactive) | 0.584 (inactive) | -0.431 (inactive) | -0.25 (inactive) | 0.0331 (inactive) | 0.424 | -0.0025 |
| CCCCCN1CC=CC23O[C@@H]4/C=C\CCC(C)OC(=O)C4[C@H]2C(=O)N(C(CO)C(C)C)[C@@H]3C1=O (stereo not given in full) | 0.713 | -0.82 (inactive) | -0.502 (inactive) | -1.74 (inactive) | 0.193 (inactive) | -0.116 (inactive) | 0.451 (inactive) | 0.236 (inactive) | 1.41 | 0.0627 |
| [N-]=[N+]=NCc1ccccc1[C@H]1OC(c2ccc(OCCCO)cc2)=N[C@@]1(Cc1ccccc1N=[N+]=[N-])C(=O)NCC(O)CO (stereo not given in full) | -0.144 | -1.39 (inactive) | -0.898 (inactive) | -0.407 (inactive) | 0.758 (inactive) | 0.313 (inactive) | -0.0245 (inactive) | -0.188 (inactive) | -1.06 | 0.133 |
| CC(C)C(CO)N1C(=O)[C@@H]2C3C(=O)OCCC/C=C\[C@H]3OC23C=CCN(Cn2nnc4ccccc42)C(=O)[C@@H]13 (stereo not given in full) | 0.658 | -0.133 (inactive) | 0.184 (inactive) | -1.09 (inactive) | 0.233 (inactive) | -0.0374 (inactive) | 0.246 (inactive) | 0.118 (inactive) | 0.37 | -0.0367 |
| COC(=O)[C@@]1(Cc2ccc(OC)cc2)[C@H]2c3cc(C(=O)N4CCCC4)n(CCO)c3C[C@H]2CN1C(=O)c1ccccc1 | -1.39 | 0.91 (inactive) | -2.2 (inactive) | -0.203 (inactive) | 0.632 (inactive) | 0.941 (inactive) | -0.614 (inactive) | -1.21 (inactive) | -0.861 | 0.311 |
| C=CCC(OC(C)=O)[C@@H]1[C@@H](N(Cc2ccc(-c3cccc(C(F)(F)F)c3)o2)C(=O)c2ccc(-c3ccccc3)cc2)c2cc(OCCCO)ccc2N1C(=O)Cc1ccc2ccccc2c1 (stereo not given in full) | 0.0839 | 0.915 (inactive) | -0.115 (inactive) | 0.306 (inactive) | 0.338 (inactive) | 0.805 (inactive) | 0.0952 (inactive) | 0.119 (inactive) | 0.322 | -0.17 |
| CCOC(=O)C1=C[C@@H](C(C)(C)C)N(S(=O)(=O)c2ccc(C)cc2)[C@H]1c1cccc2ccccc12 | -0.433 | 3.26 (inactive) | -0.835 (inactive) | 0.716 (inactive) | 0.312 (inactive) | 3.01 (inactive) | -0.624 (inactive) | -0.511 (inactive) | -2.66 | 0.307 |
| COCCOC(=O)N1C(=O)[C@@]2(c3cc(C#CC4=CCCCC4)ccc31)[C@H](C(=O)Nc1nc3ccccc3s1)[C@H]1C(=O)O[C@H](c3ccccc3)[C@H](c3ccccc3)N1[C@@H]2c1ccc(O)cc1 | -0.263 | -0.344 (inactive) | -0.679 (inactive) | 0.347 (inactive) | 0.766 (inactive) | -0.145 (inactive) | -0.469 (inactive) | -0.765 (inactive) | -0.527 | -0.138 |
| CCCCCN1CC=CC23O[C@@H]4/C=C\CCCOC(=O)C4[C@H]2C(=O)N(C(C)CO)[C@@H]3C1=O (stereo not given in full) | 0.652 | 0.102 (inactive) | 0.295 (inactive) | -0.298 (inactive) | 0.398 (inactive) | 0.493 (inactive) | 1.25 (inactive) | 0.945 (inactive) | 0.541 | -0.162 |
| Cc1ccc(F)cc1S(=O)(=O)N[C@@H]1CCN(Cc2ccc(Br)cc2)C1 | -0.281 | -11.9 (active) | 0.611 (inactive) | -0.573 (inactive) | -0.73 (inactive) | -0.184 (inactive) | 1.13 (inactive) | -0.795 (inactive) | 0.264 | -0.17 |
| O=C1CS(=O)(=O)C(c2cccc([N+](=O)[O-])c2)N1c1ccccc1 (stereo not given) | 0.946 | -1.3 (inactive) | 0.973 (inactive) | -1.21 (inactive) | 0.627 (inactive) | -0.818 (inactive) | 1.16 (inactive) | 1.21 (inactive) | 0.511 | 0.0055 |
| COc1cc(OC)c(C(O)C2C=CC3C(=O)N(Cc4ccccc4)C(=O)C3N2n2cnnc2)cc1Br (stereo not given) | -0.797 | -8.67 (active) | -0.982 (inactive) | -0.552 (inactive) | -0.169 (inactive) | -3.92 (inactive) | -0.514 (inactive) | -0.905 (inactive) | -1.21 | 0.197 |
| CN1C2C=C(CCCO)C(C3C(=O)N(C(N)=O)C(=O)C32)C1C1CC1 (stereo not given) | -0.444 | 0.796 (inactive) | -0.179 (inactive) | -0.884 (inactive) | -0.341 (inactive) | -0.18 (inactive) | -0.686 (inactive) | -0.743 (inactive) | -0.761 | 0.0361 |
| COC(=O)[C@@]1(Cc2ccc(F)cc2)[C@H]2c3cc(C(=O)N(C)C)n(Cc4ccc(OC(F)(F)F)cc4)c3C[C@H]2CN1C(=O)c1ccccc1 | -0.674 | 0.825 (inactive) | -0.933 (inactive) | -0.0384 (inactive) | 0.604 (inactive) | 0.245 (inactive) | -0.586 (inactive) | -0.499 (inactive) | -0.603 | -0.102 |
| Oc1ccc2cc[n+](Cc3cc4c(cc3Br)OCO4)cc2c1 | -0.269 | -0.72 (inactive) | -0.526 (inactive) | -0.625 (inactive) | -0.159 (inactive) | 1.31 (inactive) | 0.364 (inactive) | 0.161 (inactive) | -0.135 | -0.281 |
| COc1cc(C(O)C2C=CC3C(=O)N(C)C(=O)C3N2Nc2ccccc2)cc(OC)c1OC (stereo not given) | -0.237 | -2.86 (inactive) | 0.162 (inactive) | 0.377 (inactive) | 0.586 (inactive) | 0.155 (inactive) | -0.654 (inactive) | -0.852 (inactive) | -0.0998 | 0.14 |

From PubChem BioAssay
